Results taken from PubChem BioAssay (NCATS).
Records with an inconclusive call do not appear. Calls of active or inactive are those of the source. The call rests on the fitted dose curve; in most records, active means well fitted curve in the direction sought with a large enough effect; inconclusive means small, poorly fitted or top-dose-only effect, or another doubt; inactive means no such curve, though single readings can be large; an effect the other way counts as inactive or inconclusive. Peptide text beside a SMILES is read from it. * marks the point of attachment. Octanoyl = CCCCCCCC(=O)*

Key:
[1] = tested on: Zika virus NS2B-NS3 protease (linked construct); assay: Primary screen NINDS Rhodamine qHTS for Zika virus inhibitors (AID 1347160); further: nearly all actives have a fitted effect of over 55% in size; further: potency means the concentration at half of the fitted maximal effect
How it was run: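 Enzyme (25 nM, linked NS2B-NS3) was preincubated 15 min with compound in 10 mM Tris-HCl pH 8.0, 0.01% Tween 20. Rhodamine110 substrate (1.5 microM) was then added and fluorescence read at start and after 15 min.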

[2] = OV-KATE Cancer Cell Toxicity qHTS against the NCATS CANVASS Library (AID 1347345)
How it was run: (§1)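 Toxicity is measured over 72 h of compound exposure at 37 degrees C under 5% CO2. Each well holds 1000 cells, pre-incubated for 4 hours before dosing across an 11-point range. CellTiter-Glo luminescence gives viability.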

[3] = HPAF-II Cancer Cell Toxicity qHTS against the NCATS CANVASS Library (AID 1347346); further: series mostly up to about 38 µM; nearly all actives have a fitted effect of over 55% in size
How it was run: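 Using 1000 HPAF-II cells per well, we titrated compounds over 11 concentrations for 72 h at 37 degrees C/5% CO2, with bortezomib as control. Cell survival was quantified by CellTiter-Glo luminescence.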

[4] = UWB1.289 Cancer Cell Toxicity qHTS against the NCATS CANVASS Library (AID 1347347); further: nearly all actives have a fitted effect of over 60% in size; further: potency means the concentration at half of the fitted maximal effect
How it was run: as §1

[5] = Panc-1005 Cancer Cell Toxicity qHTS against the NCATS CANVASS Library (AID 1347349); further: series mostly up to about 38 µM; nearly all actives have a fitted effect of over 60% in size
How it was run: as §1

[6] = SW1088 Cancer Cell Toxicity qHTS against the NCATS CANVASS Library (AID 1347350); further: nearly all actives have a fitted effect of over 75% in size
How it was run: as §1

[7] = COV-362 Cancer Cell Toxicity qHTS against the NCATS CANVASS Library (AID 1347352); further: series mostly up to about 38 µM
How it was run: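 Using an ATP-based luminescent reagent after three days of treatment, toxicity is scored across an eleven-concentration range in wells holding 1000 cells each.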

[8] = HEK293 18hr Apoptosis Induction qHTS against the NCATS CANVASS Library (AID 1347357)
How it was run: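 HEK293 cells (500 per well, DMEM with 10% FBS) were treated with natural products, incubated 18 hours at 37 degrees C, then caspase-3/7 activity was read by Caspase-Glo luminescence after 15 min at room temperature.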

[9] = HEK293 24hr Apoptosis Induction qHTS against the NCATS CANVASS Library (AID 1347359)
How it was run: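 Caspase-3/7 activation measured as luminescence from the DEVD-based Caspase-Glo reagent, 15 min at room temperature, following 24-hour compound treatment of HEK293 cells.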

[10] = HEK293 12hr Apoptosis Induction qHTS against the NCATS CANVASS Library (AID 1347361)
How it was run: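 Read-out: Caspase-Glo 3/7 luminescence (DEVD substrate), 15 min RT. Preceded by 12 h compound exposure of HEK293, 500 cells/well, 11-pt qHTS titration; doxorubicin titration as control.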

[11] = target: Luciferin 4-monooxygenase (Photinus pyralis) (UniProt P08659); assay: Firefly luciferase counterscreen qHTS: Assay Interference Panel against the NCATS CANVASS Library (AID 1347363); further: series mostly up to about 57 µM
Chain of Luciferin 4-monooxygenase (Photinus pyralis) (P08659 whole entry, looked up): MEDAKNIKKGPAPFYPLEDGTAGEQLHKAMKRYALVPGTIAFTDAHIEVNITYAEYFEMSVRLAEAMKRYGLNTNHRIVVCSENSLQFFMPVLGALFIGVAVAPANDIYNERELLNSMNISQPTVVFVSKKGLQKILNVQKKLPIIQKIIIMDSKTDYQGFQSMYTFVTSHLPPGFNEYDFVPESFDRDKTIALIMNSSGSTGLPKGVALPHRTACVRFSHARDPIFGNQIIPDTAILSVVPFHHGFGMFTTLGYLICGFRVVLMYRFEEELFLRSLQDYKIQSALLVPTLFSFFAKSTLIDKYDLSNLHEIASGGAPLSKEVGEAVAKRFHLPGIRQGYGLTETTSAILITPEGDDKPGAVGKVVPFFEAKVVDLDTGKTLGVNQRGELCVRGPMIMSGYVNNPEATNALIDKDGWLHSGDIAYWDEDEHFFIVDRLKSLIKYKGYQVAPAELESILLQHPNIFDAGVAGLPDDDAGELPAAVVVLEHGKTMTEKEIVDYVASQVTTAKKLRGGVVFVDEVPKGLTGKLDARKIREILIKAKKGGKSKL
How it was run: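 Luminescence inhibition readout: compounds (11-point qHTS) sat 15 min at room temperature with substrate mix (0.013 mM luciferin and ATP), then firefly luciferase was added and signal read 5 min later.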

[12] = KB-3-1 Cancer Cell Toxicity qHTS against the NCATS CANVASS Library (AID 1347366); further: nearly all actives have a fitted effect of over 75% in size
How it was run: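 KB-3-1 cells (500 cells/well) in DMEM + 10% FBS were treated with compounds for 72 hr at 37C, 5% CO2. Viability was read as CellTiter-Glo luminescence after 10 minutes at room temperature.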

[13] = MCF7 Cancer Cell Toxicity qHTS against the NCATS CANVASS Library (AID 1347369)
How it was run: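 MCF7, 500 cells/well; cpds 11-pt qHTS; 72 hr, 37C/5% CO2; CellTiterGlo ATP luminescence.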

[14] = qHTS for ATAD5 Antagonist screened against the NCATS CANVASS Library (AID 1347370);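 further: HEK293T cells carrying an ATAD5 luciferase reporter co-treated with 10 µM 5-fluorouridine; series mostly up to about 46 µM; nearly all actives have a fitted effect of over 65% in size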
How it was run: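 HEK293T-ATAD5 luc reporter, 2000 cells/well; 5hr attach; cpd + 10 uM 5-FUrd; 16hr 37C, 5% CO2. Readouts: CellTiter-Fluor fluorescence (1hr), then Amplite luciferase luminescence (30min RT).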

[15] = J3T Cancer Cell Toxicity qHTS against the NCATS CANVASS Library (AID 1347371);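 further: J3T is a canine glioma cancer cell line seeded at 500 cells per well; series mostly up to about 46 µM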
How it was run: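 ATP-based cytotoxicity in canine J3T cells: 72 hr exposure at 37C, 11-point titration, CellTiterGlo luminescent detection.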

[16] = target: Nuclear receptor subfamily 1 group I member 3 (Homo sapiens) (UniProt Q14994); assay: qHTS for Constitutive Androstane Receptor (CAR) Agonist screened against the NCATS CANVASS Library (AID 1347373);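 further: every well also contained 1.5 µM PK11195 alongside the test compound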
Chain of Nuclear receptor subfamily 1 group I member 3 (Homo sapiens) (Q14994 whole entry, looked up): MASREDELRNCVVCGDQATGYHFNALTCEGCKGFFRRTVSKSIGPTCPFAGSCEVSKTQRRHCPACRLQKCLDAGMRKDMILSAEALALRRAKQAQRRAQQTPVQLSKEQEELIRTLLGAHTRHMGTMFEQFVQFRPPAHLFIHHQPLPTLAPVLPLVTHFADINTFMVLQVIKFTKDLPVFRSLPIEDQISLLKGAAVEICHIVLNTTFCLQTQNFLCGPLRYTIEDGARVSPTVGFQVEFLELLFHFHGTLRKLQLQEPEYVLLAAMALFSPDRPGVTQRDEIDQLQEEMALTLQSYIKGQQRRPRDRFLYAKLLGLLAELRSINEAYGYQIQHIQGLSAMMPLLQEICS
How it was run: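 In an 11-point concentration series, compounds were incubated 24hr with HepG2 cells carrying hCAR and a CYP2B6-2.2kb reporter, with PK11195 at 1.5uM final. A CellTiter-Fluor viability read preceded the ONE-Glo luminescence read.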

[17] = 10-beta competent E. coli microbial cell viability qHTS against the NCATS CANVASS Library (AID 1347376); further: series mostly up to about 46 µM
How it was run: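 Overnight 37C exposure of 10-beta E. coli (0.2 OD) to an 11-point concentration series; ATP-based luminescence after 20 min room-temperature reagent incubation; daunomycin as control.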

[18] = qHTS for Inflammasome Signaling Inhibitors: IL-1-beta AlphaLISA screen against the NCATS CANVASS Library (AID 1347379);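 further: human THP-1 cells primed with LPS then triggered with ATP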
How it was run: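 THP-1, 1 hr compound pre-incubation, then LPS 250 ng/mL + ATP 1.25 mM (final); 16 hr total with compound; IL-1B AlphaLISA, ex 680/em 615 nm; 11-point qHTS, up to 57.5 uM final.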

[19] = Inflammasome Signaling qHTS Counterscreen: IL-1-beta AlphaLISA counterscreen against the NCATS CANVASS Library (AID 1347381);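 further: cell-free check with purified IL-1β in medium and no THP-1 cells; series mostly up to about 57 µM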
How it was run: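 Here, no cellular stimulation occurs; compounds in an 11-point series meet 4 pg purified IL-1-beta directly. Bead-based AlphaLISA detection follows (1 h acceptor/antibody, then 30 min donor, dark, room temperature), with excitation at 680 nm.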

[20] = Vero-766 cells viability qHTS against the NCATS CANVASS Library: Counterscreen for Zika virus inhibition assay (AID 1347394); further: series mostly up to about 46 µM; nearly all actives have a fitted effect of over 60% in size
How it was run: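 Uninfected Vero 766 (African green monkey) cells, 1000/well, attached overnight, then exposed 72 h at 37C to compounds (11-point qHTS). Viability read by CellTiter-Glo luminescence; media-only wells served as 100% inhibition.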

Measured: Potency

CCCCCCCC(=O)N[C@@H](CC(C)C)C(=O)N[C@H](C=O)CCC(=O)O (Octanoyl-Leu-Glu-aldehyde)
active: [1] 39.2 µM
inactive: all other assays above

O=C(O)[C@@]12COC3(O)C1CCN1CC[C@H]3[C@@H]1c1c2[nH]c2ccccc12
inactive: all assays above

CC[C@@H]1C[C@@]2(CC)OC(=O)[C@@]3(CC)OC(=O)[C@@H]1[C@@H]23
inactive: all assays above

C[C@@]12CCC[C@@](C)(C(=O)O)[C@H]1C[C@@H](O)[C@]13C[C@H]4C[C@H](O[C@@]4(C)C1)[C@@H]23
active: [1] 31.1 µM
inactive: all other assays above

C[C@@]12CCC[C@@](C)(C(=O)O)[C@H]1CC[C@]13C[C@H]4C[C@H](O[C@@]4(C)C1)[C@H]32
active: [1] 3.92 µM | [4] 7.47 µM
inactive: all other assays above
